Results from publication PMC6792352, “Limited Chemical Structural Diversity Found to Modulate Thyroid Hormone Receptor in the Tox21 Chemical Library” (Environmental Health Perspectives, 2019).
Structures can show the parent of a compound that is named as a salt.

The compounds below were run on thyroid hormone receptor (endogenous TRα and TRβ). Settings: read-out: Average AC50 (uM) GH3-TRE-Antag, antagonist mode, 1 nM T3, no GH3 cytotoxicity hit.
Parameters: species or system GH3-TRE-Luc (rat pituitary); GH3-TRE-Luc luciferase reporter, antagonist mode against 1 nM T3, loss of signal, qHTS
`CC(C)[C@H](C(=O)O[C@H](C#N)c1cccc(Oc2ccccc2)c1)c1ccc(Cl)cc1` [Esfenvalerate] gave an AC50 of 48 µM.
For `CCCCOc1ccc(OCCCN2CCOCC2)cc1` [Pramoxine hydrochloride], the AC50 was 12.8 µM.
Compound `COc1ccc(C(=O)c2ccc(O)cc2)c(OC)c1` [(2,4-dimethoxyphenyl)(4-hydroxyphenyl)methanone] has an AC50 of 54.9 µM.
For `CC/C=C\C/C=C\C/C=C\CCCCCCCC(=O)O` [Linolenic acid], the AC50 was > 50 µM.
`CC(C)(C)C(O)C(Oc1ccc(Cl)cc1)n1cncn1` (stereo not shown) [Triadimenol] was tested, and the AC50 was > 90 µM.
`CCN(CC)CCOC(=O)[C@H](Cc1cccc2ccccc12)C[C@H]1CCCO1` [Nafronyl oxalate] gave an AC50 of 10.7 µM.
`CN1CCN2c3ncccc3Cc3ccccc3C2C1` (stereo not shown) [Mirtazapine] showed an AC50 of 15.4 µM.
In the case of `O=S(=O)(NS(=O)(=O)C(F)(F)F)C(F)(F)F` [1-Hexyl-3-methylimidazolium bis(trifluoromethylsulfonyl)imide], the AC50 is reported as 66.1 µM.
`c1ccc(C2(c3ccccc3)CC2C2=NCCN2)cc1` (stereo not shown) [Cifenline succinate] gave an AC50 of 35.8 µM.
Compound `Clc1cc(C(Cl)(Cl)Cl)cnc1Cl` [2,3-Dichloro-5-(trichloromethyl)pyridine] has an AC50 of 40.5 µM.
In the case of `Cn1cnc([N+](=O)[O-])c1Sc1ncnc2[nH]cnc12` [Azathioprine], the AC50 is reported as > 50 µM.
Work on `Cl/C(=C\n1cncn1)c1ccc(Cl)cc1Cl` [Loreclezole hydrochloride] yielded an AC50 of 18.3 µM.
Compound `CCOC(=O)NC(=S)Nc1ccccc1NC(=S)NC(=O)OCC` [Thiophanate] has an AC50 of 47.1 µM.
For `CC(=O)O[C@]1(C(C)=O)CC[C@H]2[C@@H]3C=C(C)C4=CC(=O)CC[C@]4(C)[C@H]3CC[C@@]21C` [Megestrol acetate], the AC50 was > 20 µM.
`CCCCCCCCCCCCN` [1-Dodecanamine] showed an AC50 of 74.1 µM.
With `O=C(O)c1cccnc1Nc1cccc(C(F)(F)F)c1` [Niflumic acid] the AC50 was 20.3 µM.
For `O=S(=O)(O)c1ccccc1/C=C/c1ccc(-c2ccc(/C=C/c3ccccc3S(=O)(=O)O)cc2)cc1` [Disodium 4,4'-bis(2-sulfostyryl)biphenyl], the AC50 was 26.4 µM.
`CCC(C)(C)c1ccc(O)cc1` [4-(2-Methylbutan-2-yl)phenol] was tested, and the AC50 was > 50 µM.
In the case of `CCCCN(CCCC)CCC(O)c1cc2c(Cl)cc(Cl)cc2c2cc(C(F)(F)F)ccc12` (stereo not shown) [Halofantrine hydrochloride], the AC50 is reported as 15.6 µM.
Work on `Cn1c(CCCC(=O)O)nc2cc(N(CCCl)CCCl)ccc21` [Bendamustine] yielded an AC50 of 28 µM.
Work on `CCCCCC[C@@H](O)C/C=C\CCCCCCCC(=O)O` [Potassium ricinoleate] yielded an AC50 of 31.8 µM.
`O=C1c2ccccc2-c2n[nH]c3cccc1c23` [SP600125] was tested, and the AC50 was 11.6 µM.
With `COC1=CC(=O)O[C@@H](/C=C/c2ccc3c(c2)OCO3)C1` [Methysticin] the AC50 was 0.0476 µM.
Work on `Cc1cccc(C(C)(C)C)c1O` [2-tert-Butyl-6-methylphenol] yielded an AC50 of 75.7 µM.
`CC[N+](CC)(CC)CCOc1ccc(/C=C/c2ccccc2)cc1` [Stilonium iodide] gave an AC50 of 27 µM.
`CCOC(=O)c1c(N)sc2c1CCN(Cc1ccccc1)C2` [Tinoridine] gave an AC50 of 37.8 µM.
For `CCOc1ccc2[nH]cc(C(=O)NCc3ccccc3)c(=O)c2n1` [CP-457920], the AC50 was 45.2 µM.
For `CCCc1nc2c(C)cc(-c3nc4ccccc4n3C)cc2n1Cc1ccc(-c2ccccc2C(=O)O)cc1` [Telmisartan], the AC50 was 31.6 µM.
In the case of `O=C(O)C1(C(=O)Nc2ccc(Cl)cc2Cl)CC1` [Cyclanilide], the AC50 is reported as 64.4 µM.
In the case of `CCCCCCCCCCCCCCCC(=O)O[C@@H]1CC(C)=C(/C=C/C(C)=C/C=C/C(C)=C/C=C/C=C(C)/C=C/C=C(C)/C=C/C2=C(C)C[C@@H](OC(=O)CCCCCCCCCCCCCCC)CC2(C)C)C(C)(C)C1` [Physalien], the AC50 is reported as 39.2 µM.
`O=C(O)c1cc(Cl)cc(Cl)c1O` [3,5-Dichlorosalicylic acid] showed an AC50 of 68.6 µM.
For `C[C@H]1O[C@@H](O[C@H]2[C@@H](O)C[C@H](O[C@H]3[C@@H](O)C[C@H](O[C@H]4CC[C@@]5(C)[C@H](CC[C@@H]6[C@@H]5C[C@@H](O)[C@]5(C)[C@@H](C7=CC(=O)OC7)CC[C@]65O)C4)O[C@@H]3C)O[C@@H]2C)C[C@H](O)[C@@H]1O` [Digoxin], the AC50 was > 50 µM.
`Oc1ccccc1Cc1ccccc1O` [2,2'-Bisphenol F] was tested, and the AC50 was > 90 µM.
Compound `CCCCOC(=O)/C=C\C(=O)OCCCC` [Dibutyl maleate] has an AC50 of 37.6 µM.
